Compound activity as filed in PubChem BioAssay.
INS-1E GSIS act – GLuc luminescence reporter in INS-1E cells, primary screen for activators of glucose-dependent secretion of insulin; actives 0.61% (n = 370,000); INS-1E GLuc reporter insulin secretion, 2-3 h; activation, % at 16.6 µM;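 active = lowest replicate activation of at least 40%, so every replicate reaches that level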;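 also: 0% = median of neutral control wells and 100% = median of IBMX positive control wells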
CFTR F508del cor – correctors of CFTR F508del function in bronchial epithelial cells; AID 720511; actives 0.36% (n = 350,000); CFBE cells, YFP halide quenching; stimulated with forskolin plus potentiator P3; % fluorescence drop versus neutral controls; activity (quench increase), % at 7.58 µM;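 active = mean added fluorescence quench of at least 8% versus neutral control, with both replicates also reaching 8%; inconclusive = only one of the mean or replicate conditions met; inactive = mean below 8% and not both replicates reaching 8%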;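 also: cells transiently co-express mutant CFTR-F508del with the halide-sensitive YFP; corrector assay measuring rescue of mutant channel to the surface after 24 h compound exposure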
Wnt bcat act – activators of Wnt/beta-catenin signaling; Wnt/beta-catenin reporter cell assay, activator, plate reader; activation, % at 9.35 µM; actives 1.2% (n = 300,000); in the data active = activation above about 30%, passing the limit was not always enough; inconclusive = no clear call, values can overlap the other calls;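 also: 0% = neutral control wells and 100% = positive control wells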
Env fusion inh – HIV envelope-mediated fusion inhibition; HeLa-JRFL Env/CEM21 cell fusion, luciferase; inhibition, % at 12.3 µM; actives 1.1% (n = 360,000);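 active = mean replicate inhibition score of at least 50 and every replicate individually at or above 50; inconclusive = only one of the two criteria met; inactive = mean below 50 and not all replicates reaching 50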;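 also: 0% = plate neutral controls and 100% = maraviroc near 300 nM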
MITF TRPM1 HTS – increases MITF-driven TRPM1 promoter luciferase signal | SK-MEL-5 TRPM1-promoter luciferase, 24 h; % of positive control, neutral wells = 0 | activation, % at 12.5 µM | actives 0.75% (n = 300,000);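 active = mean activation of at least 80% with every replicate also reaching 80%; inconclusive = mean reaches 80% but some replicate falls short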;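 also: 0% = neutral control wells and 100% = parthenolide positive control wells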
* hit, by the source's call; ? = inconclusive; · = not tested or not shown; ! = not confirmed by another sample; [ ] = another dose, or the depositor's remark. In the library only some 2.7% were active in any assay of this set; here they are far more common.

SMILES | INS-1E GSIS act | CFTR F508del cor | Wnt bcat act | Env fusion inh | MITF TRPM1 HTS
Cc1nn(C(=O)c2ccc3c(c2)OCO3)c(N)c1-c1ccccc1 | · | -3 | 67* | -12 | 75
C[C@H]1CN([C@@H](C)CO)S(=O)(=O)c2ccc(-c3cccnc3)cc2O[C@H]1CN(C)CC1CCOCC1 | 2 | -1 | · | 4[16.7 µM] | ·
CCCN1C=CC(=C2C(=O)c3ccccc3C2=O)C=C1 | · | · | · | 107* | -104
CCCc1cc(C(=O)NCc2ccc(OC)cc2)no1 | 9 | 0 | 7 | 85* | ·
COc1cc(CNCCc2ccc(F)cc2)ccc1OCc1ccc(Cl)nc1 | -52 | · | · | · | 20
Cn1c(Cc2cccc3ccccc23)nnc1SCC(=O)N1CCN(c2ccccc2)CC1 | 2 | · | · | 63* | ·
O=C(NC1=NCCS1)c1cccc(Br)c1 | 14 | 1 | 42* | -74 | ·
O=C(Nc1ccc(F)cc1)Nc1ccc2c(c1)[C@H]1C[C@H](CC(=O)N3CCOCC3)O[C@@H](CO)[C@H]1O2 | 11 | 0 | · | -15[16.7 µM] | ·
COc1ccc(C(=O)/C=C/Nc2ccc([N+](=O)[O-])cc2C)cc1OC | · | · | -4 | -48 | 39
CCCOC(=O)c1ccc(-c2ccc(C=O)o2)cc1 | 12 | 0 | 29 | · | 27
COc1cc(C(=O)Nc2ccc3c(c2)OCCO3)ccc1OC(C)C | · | · | · | · | 75
C/C=C/c1ccc2c(c1)O[C@H](CN(C)Cc1cccnc1)[C@@H](C)CN([C@H](C)CO)S2(=O)=O | 0 | -4 | · | 16[16.7 µM] | ·
CC(=C/c1ccccc1)/C=N/NC(=O)c1cnccn1 | · | · | 26 | -42 | ·
Cc1cc(C)c(S(=O)(=O)c2c(C)cccc2C)c(OCC(C)C)n1 | · | · | 2 | 78* | -8
Cc1ccc(-c2cc3nc(-c4ccccc4)cc(N)n3n2)cc1 | · | · | 42* | -95 | 64
CC(C)c1ccc(OCc2ccc(C(=O)N(C)C)o2)cc1 | -29 | -2 | 45* | -63 | 91*
CN1C(=O)c2cccc3c(Cl)ccc(c23)C1=O | · | · | -1 | -105 | -7
COc1ccc(S(=O)(=O)N[C@@H]2CC[C@H](CCn3cc(-c4ccccc4F)nn3)O[C@H]2CO)cc1 | -9 | 0 | · | 13[16.7 µM] | ·
O=C(NCc1ccccc1)c1ccc2c(=O)n3c(nc2c1)CCCCC3 | -8 | 1 | -6 | 2 | 1
COCC(=O)Nc1ccc2c(c1)[C@H]1C[C@H](CC(=O)NCc3cccc(F)c3)O[C@@H](CO)[C@H]1O2 | 7 | 0 | · | -3[16.7 µM] | ·
CCc1ccc(C(=O)COC(=O)c2cccnc2Cl)cc1 | -3 | -1 | 44* | -11 | 23
CCOC(=O)c1ccc(N/C=C/C(=O)c2ccc(OC)cc2)cc1 | · | · | · | · | 21
O=C(Nc1ccccc1C(=O)NC(Cc1ccccc1)C(=O)O)c1ccccc1 (stereo not given) | 9 | 0 | -1 | -7 | 1
COCCNC(=O)C1(C)CCCN(C(=O)c2ccc3c(c2)CCO3)C1 (stereo not given) | · | 4 | 3 | 59* | ·
C[C@H](CO)N1C[C@H](C)[C@@H](CN(C)C(=O)c2cccnc2)Oc2ncc(C#CCN(C)C)cc2C1=O | 3 | 2 | · | -13[16.7 µM] | ·
SMILES | INS-1E GSIS act | CFTR F508del cor | Wnt bcat act | Env fusion inh | MITF TRPM1 HTS
CCC(=O)N1C[C@@H](C)[C@H](OC)CN(C)C(=O)c2cc(NC(=O)Nc3cccc(F)c3)ccc2OC[C@H]1C | -26 | 0 | · | -7[16.7 µM] | ·
O=c1oc(-c2cc3ccccc3o2)nc2sc3c(c12)CCCC3 | 1 | 2 | 15 | · | 101*
O=Nc1c2nc3ccccc3n(O)c-2c2ccccc12 | -2 | · | 40* | -287 | ·
CN(C(=O)c1ccc2c(c1)SC1=NS(=O)(=O)CCN12)C(c1ccccc1)c1ccccc1 | 93* | · | -5 | 16 | 7
O=C(NCc1ccc2c(c1)OCO2)c1cc2c(s1)CSC2 | -7 | -2 | -5 | 61* | -7
CC(C)CC#Cc1ccc([C@H]2[C@H](CO)N3C(=O)CN(C(=O)Nc4cc(F)ccc4F)C[C@@H]23)cc1 | -17 | 11* | · | · | ·
Cc1cccc(S(=O)(=O)N2C[C@H]3[C@@H](c4ccccc42)[C@H](CO)N3CC2CCCC2)c1 | -22 | 14* | · | · | ·
CC(C)c1cc(C(=O)NCCc2ccccc2)no1 | 1 | -1 | 39* | -32 | 65
CC(Cc1cccs1)NC(=O)Nc1ccccc1 (stereo not given) | -10 | · | · | · | 30
COc1ccc(/C=N/Nc2ccccn2)cc1O | · | -1 | 48* | -61 | 85*
C/C(Cl)=C\Cn1c(N2CCCC2)nc2c1c(=O)n(C)c(=O)n2C | 65* | 2 | -3 | 4 | 8
O=C(NCC[C@@H]1CC[C@@H](NC(=O)C2CCCCC2)[C@H](CO)O1)Nc1ccc(Cl)cc1 | -11 | -2 | · | -16[16.7 µM] | ·
CC(=O)Nc1nc(C)c(-c2csc(Nc3ccccn3)n2)s1 | 18 | 2 | 52*! | 5 | 13
Cc1ccc(-c2csc(NC(=O)CCCc3cccs3)n2)cc1 | 98* | · | -7 | 7 | 8
Cc1cc(C)n(-c2nc3ccccc3nc2N2CCN(S(=O)(=O)c3ccc4ccccc4c3)CC2)n1 | -21 | · | · | 56* | -24
FC(F)(F)c1nc(N2CCCC2)ncc1-c1nnnn1-c1ccc(Cl)cc1 | · | · | · | 58* | ·
Cc1c(NC(=O)/C(C#N)=C/c2c(Oc3ccccc3)nc3ccccn3c2=O)c(=O)n(-c2ccccc2)n1C | 45* | · | · | 35 | -13
CCC(C)[C@H](N)c1cn([C@@H](Cc2cc3ccccc3[nH]2)C(=O)N2CCNCC2)nn1 (stereo not given in full) | 6 | 2 | 45* | -3 | -3
COc1ccc(CCC(=O)Nc2cccc(S(=O)(=O)N3CCCCCC3)c2)cc1OC | -36 | 2 | -2 | · | -21
CC1(Cc2c(Cl)cccc2Cl)C(=O)Nc2cc(-c3ccccc3Cl)ccc21 (stereo not given) | -8 | -2 | -1 | 5 | ·
Nc1ccccc1SC(CC(=O)c1ccccc1)c1ccc([N+](=O)[O-])cc1 (stereo not given) | 2 | -3 | 80* | -145 | ·
CCN(CC)S(=O)(=O)c1cc(NC(=O)CCNC(=O)c2ccco2)ccc1C | 15 | 1 | -3 | 59* | -2
CCC(=O)N1C[C@@H](C)[C@@H](OC)CN(C)C(=O)c2ccc(NC(=O)c3ccno3)cc2OC[C@@H]1C | 2 | -5 | · | -7[16.7 µM] | ·
CO[C@H](CN(C)S(=O)(=O)c1cccc(Cl)c1)[C@H](C)CN([C@@H](C)CO)S(=O)(=O)c1ccc(Cl)cc1 | -34 | 0 | · | ? | ·
CO[C@@H]1CN(C)C(=O)c2ccc(NC(=O)C3CCOCC3)cc2OC[C@@H](C)N(CC2CC2)C[C@H]1C | 10 | 4 | · | · | ·
COc1ccc(S(=O)(=O)N[C@@H]2CC[C@H](CC(=O)N3CCC(Cc4ccccc4)CC3)O[C@H]2CO)cc1 | -21 | 0 | · | · | ·
O=C(Oc1cccc(/C=N/Nc2nc(Nc3ccccc3)nc(N3CCOCC3)n2)c1)c1ccco1 | -50 | · | -1 | -10 | 103*
